Consider 61 molecules from PubChem BioAssay AID1861 (The Scripps Research Institute Molecular Screening Center, 2009).

About 3,100 (1.1%) of roughly 290,000 compounds were called active. Cut-off read from the data, not from the text of the source: active = inhibition above about 16% (passing the limit was not always enough); inactive = the rest. Only a selection was taken, and actives are over-represented in it overall.

In the assay the target is Neuropeptides B/W receptor type 1 (Homo sapiens) (UniProt P48145). Nature of the assay: blockers of human neuropeptide B/W receptor 1 – cell-based, fluorescence, single concentration, primary screen (AID 1861).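 Note: cells stimulated with the agonist NPW; 0% = agonist with vehicle and 100% = vehicle without agonist.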 To be noted: GPR7-expressing cells, fluorescence antagonist assay; at 4.4 µM; hits give high values.
Chain of Neuropeptides B/W receptor type 1 (Homo sapiens) (P48145 whole entry, looked up): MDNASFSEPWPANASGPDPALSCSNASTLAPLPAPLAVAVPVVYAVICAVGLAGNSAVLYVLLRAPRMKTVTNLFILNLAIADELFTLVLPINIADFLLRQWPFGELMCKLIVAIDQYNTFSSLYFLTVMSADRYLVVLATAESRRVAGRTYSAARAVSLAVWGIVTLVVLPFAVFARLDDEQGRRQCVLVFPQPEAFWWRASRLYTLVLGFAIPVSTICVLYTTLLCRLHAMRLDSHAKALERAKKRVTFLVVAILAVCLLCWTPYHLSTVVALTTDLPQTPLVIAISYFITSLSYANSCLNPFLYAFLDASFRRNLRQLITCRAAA
As to `CN(c1ccccc1)S(=O)(=O)c1ccc(NC(=O)COc2ccccc2)cc1`, the inhibition is 1.02% (inactive).
On to `O/N=C(\C[n+]1ccccc1)c1ccc(Br)cc1`, for which the inhibition was 5.69% (inactive).
For the molecule `CCc1ccc(C(=O)OCC(=O)Nc2cccc(S(=O)(=O)NC3=NCCCCC3)c2)cc1`, the inhibition is 11.6% (inactive).
To `O=C(Nc1cccc(Cl)c1)c1cc([N+](=O)[O-])ccc1N1CCN(CCO)CC1` belongs 6.31% (inactive); to `C=CCn1c(CNC(=O)c2ccco2)nnc1SCC(=O)c1ccc(OC)cc1`, -0.25% (inactive).
The figure for `Cc1occc(=O)c1OCc1c(Cl)cccc1Cl` is -7.63% (inactive).
The figure for `COc1cc(OC)c(-n2c(C)cc(C=O)c2C)cc1Cl` is -3.29% (inactive).
Consider `O=C(CN1C(=O)/C(=C/c2ccccc2F)Sc2ccccc21)NCc1cccnc1`, for which the inhibition was 40.7% (active).
The figure for `COc1cccc(/C=N/Nc2ccc(Cl)nn2)c1` is -14.8% (inactive).
To `COc1ccc(NC(=S)N2CCc3cc(OC)c(OC)cc3C2)cc1` belongs 2.63% (inactive); to `Cc1c(C(=O)O)nnn1-c1nonc1N`, -7.01% (inactive); to `CCOc1ccc(C(=O)NC(=S)Nc2ccc(N3CCOCC3)c(Cl)c2)cc1[N+](=O)[O-]`, 21% (active).
The figure for `CC(C)OC(=O)CN1C(=O)C(=O)c2ccccc21` is -2.31% (inactive); for `Cc1ccc(C)c(SCc2nc3sc(C(=O)O)c(C)c3c(=O)[nH]2)c1` it is -16.9% (inactive); for `Fc1ccc(-c2ccc(-c3nn4c(-c5ccco5)nnc4s3)o2)cc1` it is 29% (active).
For `Cc1cc(OCc2ccc(C(=O)Nc3ccc(C(=O)O)cc3)o2)ccc1Cl`, the inhibition was 38% (active).
On to `O=C(COC(=O)C1CCCCC1)Nc1ccc([N+](=O)[O-])cc1`, for which the inhibition is 23.9% (inactive).
To `CC(=O)N1CCN(c2ccccc2NC(=S)NC(=O)c2cc3ccccc3o2)CC1` belongs -12.1% (inactive); to `COc1ccc(S(=O)(=O)n2cnc3ccccc32)c(C)c1`, -5.76% (inactive); to `COC(=O)c1cc(S(=O)(=O)Nc2ccc(C)c(F)c2)c[nH]1`, 4.7% (inactive).
To `CCn1c2ccc(F)cc2c2nnc(SCCN3CCOCC3)nc21` belongs 77.2% (active).
To `O=C(CCSc1ccccc1)N1CCN(c2ccccc2F)CC1` belongs 1.08% (inactive); to `CCN(CC)CCN(C(=O)c1ccc(S(=O)(=O)N2CCOCC2)cc1)c1nc2cc3c(cc2s1)OCCO3`, -11.1% (inactive); to `CCC1=Nc2cc(C(=O)NCCN3CCCC3)ccc2Sc2ccc(C)cc21`, -5.13% (inactive).
For `COc1ccc(C)cc1NC(=O)Nc1ccccc1SC`, the inhibition is -7.07% (inactive).
Turning to `Cc1ccccc1NC(=S)NC(=O)Cc1ccc(Cl)cc1`, the inhibition was 56.5% (active).
As for `COc1cccc(C(=O)NNC(=O)c2cccc(F)c2)c1`, the inhibition is -2.7% (inactive).
The figure for `Cc1cccc(NC(=O)CSc2nnc(-c3ccco3)o2)c1` is 2.82% (inactive); for `Cc1ccc(C)c(C(=O)N2CCC(n3nccc3NC(=O)C3CC3)CC2)c1` it is -10.3% (inactive); for `Cc1ccccc1CN1C(=O)c2ccccc2Sc2ccc(C(=O)NCCCN3CCOCC3)cc21` it is 24.2% (active).
To `CCN1CCN(c2ccc([N+](=O)[O-])cc2C(=O)c2ccc(Cl)cc2)CC1` belongs 32.3% (active); to `Clc1ccc(N/N=C/c2cccs2)nn1`, -9.79% (inactive).
To `CN(C)CCOCCOc1ccc(Cl)c2ccccc12` belongs 14.1% (inactive); to `O=C(Nc1ccncc1)c1ccc(Cl)c([N+](=O)[O-])c1`, 1.68% (inactive).
For `CS(=O)(=O)N(Cc1ccc(Cl)cc1)c1ccc(C(=O)NCCSCc2ccco2)cc1`, the inhibition was 30.2% (active).
As to `COc1cccc(CNC(=O)C2CCCN(c3ncnc4c3nc3n4CCCCC3)C2)c1` (stereo unspecified), the inhibition is 6.2% (inactive).
The figure for `CCC(C(=O)Nc1ccc(C(C)C)cc1)c1ccccc1` (stereo unspecified) is 55.6% (active).
With `Cc1nn(C)cc1S(=O)(=O)N1CCN(c2ccc(F)cc2)CC1`, the inhibition was -4.94% (inactive).
The figure for `O=C(NCc1ccco1)c1nc(-c2ccccc2)n(-c2ccccc2)n1` is 20.5% (active); for `CC(C)NC(=O)C(c1ccc(F)cc1)N(C(=O)CCC(=O)Nc1ccccn1)c1ccccc1F` (stereo unspecified) it is -14.6% (inactive).
The figure for `Cc1ccc(N(CC(=O)Nc2cccc(N(C)S(C)(=O)=O)c2)S(C)(=O)=O)cc1` is -0.43% (inactive); for `O=C(OC1CCOC1=O)c1ccc(-c2nc3ccccc3s2)s1` (stereo unspecified) it is 13.3% (active).
Take `CN(C)CCCNC(=S)N1CCN(c2nc(-c3ccccc3)cs2)CC1`: the inhibition is 5.73% (inactive).
In the case of `Cc1ccccc1N1CC(C(=O)Nc2ccc3c(c2)OCO3)CC1=O` (stereo unspecified), the inhibition is -9.07% (inactive).
The figure for `CC(=O)Nc1ccc(OCC(O)CN2CCN(c3ccccc3Cl)CC2)cc1` (stereo unspecified) is 13% (inactive); for `CCOC(=O)CNC(=O)/C=C/c1c(Cl)cccc1Cl` it is 10.2% (inactive).
To `CC1C=CCC2C(=O)N(c3cccc(C(=O)N4CCCCCC4)c3)C(=O)C12` (stereo unspecified) belongs 3.08% (inactive).
The figure for `COc1ccccc1NC(=O)CSc1nc2sc3c(c2c(=O)n1-c1ccccc1)CCN(C)C3` is 4.04% (inactive); for `CCc1ccc(N(C(=O)c2csnn2)C(C(=O)NC2CCCCC2)c2ccncc2)cc1` (stereo unspecified) it is 22.7% (active); for `Cc1cc(N/N=C\c2ccc(Br)cc2)nc(-n2nc(C)cc2C)n1` it is -2.3% (inactive).
In the case of `COc1ccccc1N1CC(C(=O)Nc2nnc(SCC(=O)NC(C)C)s2)CC1=O` (stereo unspecified), the inhibition is -8.06% (inactive).
The figure for `CCC(=O)NC(Nc1nc2ccc(C)cc2s1)(C(=O)OC)C(F)(F)F` (stereo unspecified) is -6.22% (inactive).
With `COc1cccc(CNc2nc(C(F)(F)F)nc3ccccc23)c1`, the inhibition is -8.14% (inactive).
The figure for `CCC(C(=O)OCC(=O)Nc1ccc(C(=O)Nc2ccc(OC)cc2)cc1)c1ccccc1` (stereo unspecified) is 0.99% (inactive).
Turning to `Cc1ccc2nc3n(c(=O)c2c1)CCC3`, the inhibition is -5.32% (inactive).
For `O=C(Cc1cccs1)NCc1cccc(C(F)(F)F)c1`, the inhibition is 5.08% (inactive).
`CC(Cc1cccs1)N(Cc1ccc(Cl)cc1)C(=O)c1ccncc1` (stereo unspecified): the inhibition is 14.5% (inactive).
The figure for `COc1ccccc1C(=O)COC(=O)CNS(=O)(=O)c1ccc(NC(C)=O)cc1` is 11.2% (inactive); for `O=C(NCc1ccc2c(c1)OCO2)C(=O)NCC1OCCN1S(=O)(=O)c1ccc(F)cc1` (stereo unspecified) it is -11.7% (inactive).
The figure for `Cc1ccc(NC(=S)N(Cc2ccco2)C(C)c2cccs2)cc1` (stereo unspecified) is -21.7% (inactive); for `COc1ccc(CS(=O)/C(Cl)=C(/Cl)C(=O)Nc2ccc(OC)nc2)cc1` (stereo unspecified) it is 24.2% (active).
